Screen size: about 69,000 compounds; about 1,000 (1.4%) showed an effect of 50% or more. What follows is part of a selection rich in strong results, with near analogues and random picks from the rest.
System: Leishmania donovani
Assay: Leishmania intramacrophage assay
Type: functional, organism-based
Set-up: scale not given: in the data most compounds retested in dose-response had high values

**Q.** Which “Percent Effect” value (30.3 µM, […]) does the source give for `CC(NC(=O)c1ccnn1C)c1ccc(OCC2CC2)c(F)c1` (stereo not drawn) here?
**A.** 27.82%

**Q.** Which “Percent Effect” value (30.3 µM, […]) does the source give for `Cc1cc(C(=O)NCc2cccnc2N2CCCC(O)C2)c(C)o1` (stereo not drawn) here?
**A.** 26.29%

**Q.** Which “Percent Effect” value (30.3 µM, […]) does the source give for `COc1ccc(C(=O)C2CCCN(c3nccc(N)n3)C2)c(C)c1` (stereo not drawn) here?
**A.** 44.3%

**Q.** How did the “Percent Effect” value (30.3 µM, […]) turn out when `CSCCC(=O)NCc1cc2n(n1)CCCN(C1CCCCC1)C2` was run?
**A.** -17.68%

**Q.** How did the “Percent Effect” value (30.3 µM, […]) turn out when `O=C(C1CCCO1)N1CCC2(CC1)COCCN(Cc1ccncc1)C2.O=C(O)C(F)(F)F.O=C(O)C(F)(F)F` (stereo not drawn) was run?
**A.** 14.9%

**Q.** How did the “Percent Effect” value (30.3 µM, […]) turn out when `Cc1nc(N(C)C)nc(-c2cccc(-c3ccn(CCCF)n3)c2)c1C` was run?
**A.** -3.93%

**Q.** For `CN(C(=O)CCc1nc(C2CC2)no1)c1cc(C#N)c2ccccc2n1`, which “Percent Effect” value (30.3 µM, […]) is on record?
**A.** -8.685%

**Q.** With `Cc1noc([C@@H]2C[C@H]3CN(C(=O)C4CCN(C)CC4)C[C@H]3O2)n1.O=C(O)C(F)(F)F` as the compound, how does the “Percent Effect” value (30.3 µM, […]) read?
**A.** 33.07%

**Q.** With `Cl.NCC(=O)N1CCC(c2ccnc(Nc3cc(C(F)(F)F)ccn3)n2)C1` (stereo not drawn) as the compound, how does the “Percent Effect” value (30.3 µM, […]) read?
**A.** 77.96%

**Q.** With `COc1ccccc1NCC(=O)NCc1scnc1C` as the compound, how does the “Percent Effect” value (30.3 µM, […]) read?
**A.** 29.29%

**Q.** With `O=C(CCOCc1ccccc1)NS(=O)(=O)N1CCOc2ccccc21` as the compound, how does the “Percent Effect” value (30.3 µM, […]) read?
**A.** 54.49%

**Q.** With `Cc1nn(C)c(C)c1S(=O)(=O)N(CC(N)=O)CC(C)C` as the compound, how does the “Percent Effect” value (30.3 µM, […]) read?
**A.** -2.964%

**Q.** With `CCc1ccc(-c2cc(C(F)(F)F)nc(N3CCC(N)CC3)n2)cc1` as the compound, how does the “Percent Effect” value (30.3 µM, […]) read?
**A.** 44.83%

**Q.** With `CCc1nc2n(n1)CCCC2NC(=O)Nc1cc(OC)ccc1C` (stereo not drawn) as the compound, how does the “Percent Effect” value (30.3 µM, […]) read?
**A.** 6.976%

**Q.** With `COc1ccc(C(=O)C2CCCN(c3cc(N)ncn3)C2)c(C)c1` (stereo not drawn) as the compound, how does the “Percent Effect” value (30.3 µM, […]) read?
**A.** 55.56%

**Q.** `COc1ccc(C(=O)C2CCCN(c3cc(OC)ncn3)C2)c(C)c1` (stereo not drawn) was tested. Which “Percent Effect” value (30.3 µM, […]) did it give?
**A.** 27.19%

**Q.** With `CCc1nc(C)cc(N2CCCC(C(=O)c3ccc(OC)cc3C)C2)n1` (stereo not drawn) as the compound, how does the “Percent Effect” value (30.3 µM, […]) read?
**A.** 50.79%

**Q.** `COc1ccc(C(=O)C2CCCN(c3cnccn3)C2)c(C)c1` (stereo not drawn) was tested. Which “Percent Effect” value (30.3 µM, […]) did it give?
**A.** 7.713%

**Q.** How did the “Percent Effect” value (30.3 µM, […]) turn out when `CC1(C)COCCN1C(=O)CCc1nc(-c2ccncc2)no1` was run?
**A.** 0.2365%

**Q.** For `CC1CCN(CC(=O)NC2CCN(C(C)c3ccccc3)CC2)CC1.Cl` (stereo not drawn), which “Percent Effect” value (30.3 µM, […]) is on record?
**A.** 0.5624%

**Q.** Which “Percent Effect” value (30 µM) does the source give for `COc1ccccc1OCCNCCn1cccn1` here?
**A.** 30.77%

**Q.** Which “Percent Effect” value (30.3 µM, […]) does the source give for `CCn1ccc(-c2cc(NCCCOc3cccc(C)c3)nc(C)n2)n1` here?
**A.** 7.258%

**Q.** How did the “Percent Effect” value (30.3 µM, […]) turn out when `CCn1ccc(-c2cc(NCCCOc3ccccc3C)nc(C)n2)n1` was run?
**A.** 56.31%

**Q.** For `Cc1ccc(C(=O)N2C[C@@H](N3CCN(C)CC3)[C@H]3OCCC[C@H]32)cn1`, which “Percent Effect” value (30.3 µM, […]) is on record?
**A.** 22.91%

**Q.** `CNC(=O)[C@@H]1C[C@H]2CN(Cc3nccs3)C[C@H]2N1C.O=C(O)C(F)(F)F.O=C(O)C(F)(F)F` was tested. Which “Percent Effect” value (30 µM, 30.03 µM) did it give?
**A.** 9.102%

**Q.** With `CC1CN(C(=O)c2cc(=O)[nH]c3ccc(F)cc23)CCO1` (stereo not drawn) as the compound, how does the “Percent Effect” value (30.3 µM, […]) read?
**A.** -3.043%

**Q.** `CN(C)C[C@H]1C[C@@H](CO)CN(C(=O)c2cc(=O)[nH]c3cc(F)ccc23)C1` was tested. Which “Percent Effect” value (30.3 µM, […]) did it give?
**A.** 30.17%

**Q.** How did the “Percent Effect” value (30.3 µM, […]) turn out when `CN(C)C[C@@H]1[C@H]2CN(C(=O)c3cc(=O)[nH]c4ccc(F)cc34)C[C@@H]12` was run?
**A.** 55.47%

**Q.** `CCOC(=O)C1CCN(c2nccc(-n3nc(C)cc3C)n2)CC1` was tested. Which “Percent Effect” value (30.3 µM, […]) did it give?
**A.** 24.33%

**Q.** `Cc1cnc(N2CC(C(=O)N3CCOCC3)C3(CCOCC3)C2)nc1` (stereo not drawn) was tested. Which “Percent Effect” value (30.3 µM, […]) did it give?
**A.** 0.6566%

**Q.** `Cn1ccc(C(=O)N2CCCC(Cc3cccc4ncccc34)C2)n1` (stereo not drawn) was tested. Which “Percent Effect” value (30 µM, 30.03 µM) did it give?
**A.** 74.08%

**Q.** `COCCNc1cc(-c2cccc(C(=O)O)c2C)c2cc[nH]c2n1` was tested. Which “Percent Effect” value (30.3 µM, […]) did it give?
**A.** 27.05%

**Q.** With `Cc1cc(C(=O)NCCN2CCCC(C)C2)nn1C(C)(C)C` (stereo not drawn) as the compound, how does the “Percent Effect” value (30.3 µM, […]) read?
**A.** 12.01%

**Q.** `CN(C)C(=O)c1cncnc1-c1ccc(CNC(=O)C2CCCO2)cc1` (stereo not drawn) was tested. Which “Percent Effect” value (30.3 µM, […]) did it give?
**A.** -46.25%

**Q.** Which “Percent Effect” value (30 µM, 30.03 µM) does the source give for `O=C1CC2(CCN(CCO)CC2)CN1Cc1cc(F)cc(F)c1` here?
**A.** 24.96%

**Q.** `O=C1CC2(CCN(CC3CC3)CC2)CN1Cc1cc(F)cc(F)c1` was tested. Which “Percent Effect” value (30.3 µM, […]) did it give?
**A.** 59.82%

**Q.** `O=C1CC2(CCN(CC3CCOC3)CC2)CN1Cc1cc(F)cc(F)c1` (stereo not drawn) was tested. Which “Percent Effect” value (30 µM, 30.03 µM) did it give?
**A.** 41.14%

**Q.** `Cc1cc(C(N)=O)c2c(Br)cccc2n1` was tested. Which “Percent Effect” value (30.3 µM, […]) did it give?
**A.** -10.76%

**Q.** Which “Percent Effect” value (30.3 µM, […]) does the source give for `c1nc(N2CCOC(Cn3cncn3)C2)c2sccc2n1` (stereo not drawn) here?
**A.** 23.8%

**Q.** With `Cc1cnn(CC2CN(c3ncnc4ccccc34)CCO2)c1` (stereo not drawn) as the compound, how does the “Percent Effect” value (30 µM, 30.03 µM) read?
**A.** 53.49%

**Q.** Which “Percent Effect” value (30 µM) does the source give for `Cc1cnn(CC2CN(c3ncnc4[nH]ccc34)CCO2)c1` (stereo not drawn) here?
**A.** 4.128%

**Q.** Which “Percent Effect” value (30 µM) does the source give for `c1cnn(CC2CN(c3ncnc4[nH]ccc34)CCO2)c1` (stereo not drawn) here?
**A.** 1.835%

**Q.** How did the “Percent Effect” value (30 µM, 30.03 µM) turn out when `c1cnn(CC2CN(c3ncnc4ccsc34)CCO2)c1` (stereo not drawn) was run?
**A.** 45.92%

**Q.** `c1cnn(CC2CN(c3ncnc4sccc34)CCO2)c1` (stereo not drawn) was tested. Which “Percent Effect” value (30 µM, 30.03 µM) did it give?
**A.** 57.28%

**Q.** How did the “Percent Effect” value (30.3 µM, […]) turn out when `c1ccc2c(N3CCOC(Cn4cccn4)C3)ncnc2c1` (stereo not drawn) was run?
**A.** -0.8022%

**Q.** With `CN(C)CC1CN(c2ncnc3ccsc23)CCO1` (stereo not drawn) as the compound, how does the “Percent Effect” value (30.3 µM, […]) read?
**A.** 16.39%

**Q.** How did the “Percent Effect” value (30 µM, 30.03 µM) turn out when `Cc1cnn(CC2CN(c3ncnc4ccsc34)CCO2)c1` (stereo not drawn) was run?
**A.** 66.34%

**Q.** For `Cc1nc2cc(C(=O)N(CCC#N)CC3CCCO3)ccc2[nH]1` (stereo not drawn), which “Percent Effect” value (30.3 µM, […]) is on record?
**A.** 5.976%

From ChEMBL document CHEMBL3988442, “University of Dundee, Small-Polar-MMV Screening Library” (2021)
